About 1,400 (61%) of roughly 2,300 compounds were called active. About 7% were inconclusive and are not listed. No rule for the calls is given here. The set was probably picked from earlier hits. These entries were drawn from the full list. Results with a measured potency or affinity are listed apart.
What follows are molecules tested against FAD-linked sulfhydryl oxidase ALR (Homo sapiens) (UniProt P55789) (assay: ALR-catalysed DTT oxidation blockers – biochemical, H2O2 detection, luminescence, cherry-pick, dose response (AID 493248)). Conditions: purified ALR, H2O2 HRP-luminol luminescence; at 10 µM (top of the series).
FAD-linked sulfhydryl oxidase ALR (Homo sapiens), sequence (P55789 whole entry, looked up): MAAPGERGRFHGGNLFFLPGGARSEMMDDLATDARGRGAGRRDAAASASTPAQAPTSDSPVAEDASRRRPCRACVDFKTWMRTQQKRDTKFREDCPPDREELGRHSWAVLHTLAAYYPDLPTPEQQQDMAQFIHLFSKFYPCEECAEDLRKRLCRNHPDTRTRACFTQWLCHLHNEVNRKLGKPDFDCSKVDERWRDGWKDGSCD
Molecule `COc1ccc(C=O)cc1CSc1ccccn1` has an activity change, negative = inhibition of -11.6%. `COc1c(OC)c(O)c2c(=O)cc(-c3c(O)cccc3O)oc2c1OC` was tested, and the activity change, negative = inhibition was 162%. For `Cc1nc(-c2ccc([N+](=O)[O-])cc2)c(-c2ccccc2)o1`, the activity change, negative = inhibition was 29.9%. For `O=C(CC1C(=O)Nc2ccccc2N1CC(=O)N1CCCC1)Nc1ccc(Br)cc1` (stereo unspecified), the activity change, negative = inhibition was -30%. For `CCN(CC)c1ccc2oc(=O)c(C)nc2c1`, the activity change, negative = inhibition was 88.3%. With `O=C(CCNc1cccc(Cl)c1)c1ccco1` the activity change, negative = inhibition was -4.82%. In the case of `O=C(c1cc(C(=O)c2ccco2)cc(C(=O)c2ccco2)c1)c1ccco1`, the activity change, negative = inhibition is reported as -7.08%. `COc1cc(NCCC(=O)c2cccs2)c(OC)cc1Cl` gave an activity change, negative = inhibition of -89.7%. `NC(=O)NC1CCCc2c1[nH]c1ccc(Cl)cc21` (stereo unspecified) was tested, and the activity change, negative = inhibition was -12.4%. `c1ccc2c3c([nH]c2c1)-c1[nH]ncc1CC3` showed an activity change, negative = inhibition of -82.4%. Work on `COc1ccc(-c2csc(NC(=O)[C@H](C)N3C(=O)C4CC=CCC4C3=O)n2)cc1OC` (stereo partly specified) yielded an activity change, negative = inhibition of -58.5%. Work on `COc1cc(/C=C2\SC(=Nc3ccccc3OC)NC2=O)ccc1O` yielded an activity change, negative = inhibition of -53.3%. `O=C(c1cccc(Cl)c1)C1CCCN(Cc2ccc(N3CCNC3=O)cc2)C1` (stereo unspecified) was tested, and the activity change, negative = inhibition was -1.51%. For `CCC(=O)N1CCN=C1SCc1cccc(F)c1`, the activity change, negative = inhibition was -25.9%. Work on `O=C(CN1C(=O)CSC1=O)N1CCCC(Nc2ccc(F)cc2)C1` (stereo unspecified) yielded an activity change, negative = inhibition of -78.4%. With `Cc1nc(N2CCN(C)CC2)c2cc(-c3ccccc3)sc2n1` the activity change, negative = inhibition was -4.2%. `COc1cc(C(=O)O)c2c(c1C)OC(=O)c1c(C)cc(O)c(C=O)c1O2` was tested, and the activity change, negative = inhibition was -39.1%. With `CNC(=O)c1csc(-c2ccc(C)cc2)n1` the activity change, negative = inhibition was 146%. `CCNc1nc(NCC)nc(N(C)N)n1` was tested, and the activity change, negative = inhibition was -22.3%. Work on `Cc1cccc(NCc2ccc(N(C)C)cc2)n1` yielded an activity change, negative = inhibition of -5.45%. Work on `CC(C)n1c(NCc2cccs2)nc2ccccc21` yielded an activity change, negative = inhibition of -4.15%. `COc1ccc(O)c(CNc2ccccc2F)c1` gave an activity change, negative = inhibition of -6.08%. `CC(=O)Nc1ccc(NCc2ccc(C)s2)cc1` gave an activity change, negative = inhibition of -11.5%. Molecule `CC(=O)Nc1ccc(-c2csc(NNC(=O)c3ccccc3)n2)cc1` has an activity change, negative = inhibition of 7.25%. In the case of `O=C(CN1C(=O)S/C(=C\C=C\c2ccccc2)C1=O)Nc1ccccc1C(=O)O`, the activity change, negative = inhibition is reported as -58%. In the case of `COc1cc(C(=O)N/N=C/c2cccc(Oc3ccccc3)c2)ccc1O`, the activity change, negative = inhibition is reported as -2.05%. Work on `Cc1[nH]n(C(N)=S)c(=O)c1N=Nc1cccc([N+](=O)[O-])c1C` yielded an activity change, negative = inhibition of -50.5%. `CCN(CC)S(=O)(=O)c1ccc(C(=O)Nc2nnc(CSC)o2)cc1` was tested, and the activity change, negative = inhibition was -25.7%. Work on `Cc1cc(C(=O)Nc2nc3c(s2)CCCC3)no1` yielded an activity change, negative = inhibition of -50.2%. For `Cc1cc(C(=O)Nc2sc3c(c2C#N)CCCC3)no1`, the activity change, negative = inhibition was -53.9%. With `O=C(NCc1n[nH]c(=S)n1-c1ccc(Cl)c(Cl)c1)c1ccc(S(=O)(=O)N2CCCCC2)cc1` the activity change, negative = inhibition was 15%. Molecule `COc1ccc(C(=O)c2ccc(N(C)C)cc2)c(OC)c1` has an activity change, negative = inhibition of -4.89%. `CC(C)C(=O)n1nc(-c2cccnc2)nc1NCc1cccs1` showed an activity change, negative = inhibition of -25.7%. `C(=C\c1nc2ccccc2[nH]1)/c1ccccc1` showed an activity change, negative = inhibition of -1.44%. With `O=c1[nH]ccc2c(O)cccc12` the activity change, negative = inhibition was -103%. `Nc1ccc2nc[nH]c2c1` showed an activity change, negative = inhibition of -12.8%. `CC(C)Cc1nc2ccc(N)cc2[nH]1` showed an activity change, negative = inhibition of -1.73%. `Nc1ccc(-c2nc3ccc([N+](=O)[O-])cc3[nH]2)cc1` gave an activity change, negative = inhibition of 31%. `COc1ccc(N=C2C(=O)N3CCCc4cccc2c43)cc1` showed an activity change, negative = inhibition of -15.6%. `Cc1ccc(S(=O)(=O)N2CCCC(C(=O)O)C2)s1` (stereo unspecified) gave an activity change, negative = inhibition of 5.85%. For `COc1cc(NC(=O)C2CCCN(S(=O)(=O)c3cnc[nH]3)C2)cc(OC)c1` (stereo unspecified), the activity change, negative = inhibition was -31%. For `O=C(NCc1ccccc1Cl)C1CCCN(S(=O)(=O)c2cnc[nH]2)C1` (stereo unspecified), the activity change, negative = inhibition was 20%. `O=C(NCCc1ccccc1)C1CCCN(S(=O)(=O)c2cnc[nH]2)C1` (stereo unspecified) showed an activity change, negative = inhibition of 6.71%. `N#Cc1c2n(c3c(=O)n(Cc4ccccc4)cnc13)CCCC2` was tested, and the activity change, negative = inhibition was 18%. With `N#Cc1c(N)c(C(=O)c2ccccc2)n2c1CCC2` the activity change, negative = inhibition was -45.9%. `COc1ccc(C(=O)NCCNc2nc3ccc(C)cc3cc2C#N)cc1OC` was tested, and the activity change, negative = inhibition was 3.56%. Molecule `CN(C)c1ccc(/C=N/Nc2cccc(C(=O)O)c2)cc1` has an activity change, negative = inhibition of -23.9%. Work on `O=C(/C(=N/N=C/c1ccc(O)c(O)c1O)c1ccccc1)c1ccccc1` yielded an activity change, negative = inhibition of -31.1%. Molecule `CCC(C)(C)n1nnnc1CN1CCc2ccccc21` has an activity change, negative = inhibition of 23.2%. `CC1CCN(CC(=O)N2c3ccccc3CCc3ccccc32)CC1` was tested, and the activity change, negative = inhibition was 2.93%. `COc1ccc(NC(=O)CC2Nc3cccc4cccc(c34)NC2=O)cc1` (stereo unspecified) was tested, and the activity change, negative = inhibition was -74.6%. Work on `CN(C)c1ccc(NC(=O)CC2NCCNC2=O)cc1` (stereo unspecified) yielded an activity change, negative = inhibition of -99.5%. `CC(C)Cn1c(N)c(C=O)c(=O)n(C)c1=O` was tested, and the activity change, negative = inhibition was -3.74%. Work on `CN(Cc1ccco1)C(=O)C(Cc1ccccc1)NS(=O)(=O)c1ccc2c(c1)CCC(=O)N2` (stereo unspecified) yielded an activity change, negative = inhibition of -12%. `CSc1ccc(/C=C2\C(=N)N3N=C(CC(=O)N4CCCCC4)SC3=NC2=O)cc1` gave an activity change, negative = inhibition of -54.4%. `N=C1/C(=C\c2ccc(Br)o2)C(=O)N=C2SC(CC(=O)N3CCCCC3)=NN12` was tested, and the activity change, negative = inhibition was -18.4%. `CCc1ccc(CCC(=O)Nc2ccc(Cl)cc2)o1` gave an activity change, negative = inhibition of -22.5%. With `Cn1c(-c2sccc2OCc2ccccc2)n[nH]c1=S` the activity change, negative = inhibition was -40.7%. In the case of `Cc1nc(-c2ccccc2)sc1-c1n[nH]c(=S)n1C`, the activity change, negative = inhibition is reported as -47.5%. Molecule `CC(C)C(=O)NN(C(=O)C(C)C)c1nc2ccccc2s1` has an activity change, negative = inhibition of -76%. Work on `COc1cc(CNc2cc(C)ccc2C)cc(OC)c1OC` yielded an activity change, negative = inhibition of -55.5%.

Source: PubChem BioAssay AID493248 (Broad Institute, 2011)
